Experimental data taken from ChEMBL document CHEMBL1961873, “Compounds: GSK PKIS; Assays: Nanosyn kinase panel” (2012).

How the values were obtained:
[1] = target: Protein kinase C gamma type (Homo sapiens) (UniProt P05129); settings: at 1 µM;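 further: each value is an averaged percent inhibition of the enzyme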
[2] = target: T1, Protein kinase C iota type (Homo sapiens) (UniProt P41743); settings: at 0.1 µM
T1 sequence (whole entry): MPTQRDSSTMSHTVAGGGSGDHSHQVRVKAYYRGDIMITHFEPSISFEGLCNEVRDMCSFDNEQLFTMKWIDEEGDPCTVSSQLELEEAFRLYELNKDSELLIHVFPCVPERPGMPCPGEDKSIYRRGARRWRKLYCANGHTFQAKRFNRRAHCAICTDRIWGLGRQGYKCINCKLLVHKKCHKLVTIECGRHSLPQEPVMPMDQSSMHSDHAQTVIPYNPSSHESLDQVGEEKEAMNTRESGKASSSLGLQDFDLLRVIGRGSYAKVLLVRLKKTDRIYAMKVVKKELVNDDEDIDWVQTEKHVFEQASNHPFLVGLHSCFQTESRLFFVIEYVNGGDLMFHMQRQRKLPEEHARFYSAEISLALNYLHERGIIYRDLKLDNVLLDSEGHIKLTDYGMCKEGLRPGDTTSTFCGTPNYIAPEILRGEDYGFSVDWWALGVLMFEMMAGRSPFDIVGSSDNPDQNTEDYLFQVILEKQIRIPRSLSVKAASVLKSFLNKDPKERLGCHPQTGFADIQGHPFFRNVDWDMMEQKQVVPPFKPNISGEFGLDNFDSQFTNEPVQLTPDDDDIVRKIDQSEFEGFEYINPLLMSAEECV

[3] = target: T1, Protein kinase C iota type (Homo sapiens); settings: at 1 µM
[4] = target: Protein kinase C theta type (Homo sapiens) (UniProt Q04759); settings: at 0.1 µM
Sequence of Protein kinase C theta type (Homo sapiens) (Q04759 whole entry, looked up): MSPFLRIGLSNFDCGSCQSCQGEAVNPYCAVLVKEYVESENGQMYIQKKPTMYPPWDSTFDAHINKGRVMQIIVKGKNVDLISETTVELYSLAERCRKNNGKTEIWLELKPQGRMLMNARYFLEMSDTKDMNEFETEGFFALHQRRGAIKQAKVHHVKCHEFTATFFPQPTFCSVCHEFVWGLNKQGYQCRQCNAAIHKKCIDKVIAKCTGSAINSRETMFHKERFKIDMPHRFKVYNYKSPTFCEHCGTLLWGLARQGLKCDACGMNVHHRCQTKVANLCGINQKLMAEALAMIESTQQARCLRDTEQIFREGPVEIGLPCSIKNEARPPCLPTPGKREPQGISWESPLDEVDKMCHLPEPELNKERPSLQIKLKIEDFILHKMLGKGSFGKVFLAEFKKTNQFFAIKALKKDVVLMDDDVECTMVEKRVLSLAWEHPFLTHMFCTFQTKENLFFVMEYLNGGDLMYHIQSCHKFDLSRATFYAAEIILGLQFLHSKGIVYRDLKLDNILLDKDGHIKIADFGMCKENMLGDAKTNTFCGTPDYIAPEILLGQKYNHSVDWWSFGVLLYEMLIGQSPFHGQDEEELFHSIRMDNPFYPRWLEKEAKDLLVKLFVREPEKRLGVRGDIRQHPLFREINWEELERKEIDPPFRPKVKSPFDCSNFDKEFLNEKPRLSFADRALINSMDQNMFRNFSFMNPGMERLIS

[5] = target: Protein kinase C theta type (Homo sapiens) (UniProt Q04759); settings: at 1 µM
[6] = target: Protein kinase C beta type (Homo sapiens) (UniProt P05771); settings: at 0.1 µM
Sequence of Protein kinase C beta type (Homo sapiens) (P05771 2-671 limits assumed): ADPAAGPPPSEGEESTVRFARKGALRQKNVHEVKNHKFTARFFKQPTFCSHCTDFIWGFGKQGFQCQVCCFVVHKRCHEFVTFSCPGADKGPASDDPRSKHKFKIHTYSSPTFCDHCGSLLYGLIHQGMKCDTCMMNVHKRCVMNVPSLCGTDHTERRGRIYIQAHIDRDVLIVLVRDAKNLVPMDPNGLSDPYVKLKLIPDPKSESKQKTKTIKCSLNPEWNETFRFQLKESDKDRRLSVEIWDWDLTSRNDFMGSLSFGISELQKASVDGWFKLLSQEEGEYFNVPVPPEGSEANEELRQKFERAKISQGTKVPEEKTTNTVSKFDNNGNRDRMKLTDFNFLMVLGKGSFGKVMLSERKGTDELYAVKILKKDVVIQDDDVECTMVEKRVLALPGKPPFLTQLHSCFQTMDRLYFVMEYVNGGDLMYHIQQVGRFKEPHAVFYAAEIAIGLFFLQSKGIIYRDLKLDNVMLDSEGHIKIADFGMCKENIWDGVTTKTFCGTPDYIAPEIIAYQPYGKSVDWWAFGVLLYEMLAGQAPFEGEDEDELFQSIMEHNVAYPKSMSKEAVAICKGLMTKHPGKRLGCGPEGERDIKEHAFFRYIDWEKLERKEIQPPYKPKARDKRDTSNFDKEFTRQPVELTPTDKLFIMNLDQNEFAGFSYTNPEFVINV

[7] = target: Protein kinase C beta type (Homo sapiens) (UniProt P05771); settings: at 1 µM
[8] = target: T2, Serine/threonine-protein kinase D1 (Homo sapiens) (UniProt Q15139); settings: at 0.1 µM
T2 sequence (whole entry): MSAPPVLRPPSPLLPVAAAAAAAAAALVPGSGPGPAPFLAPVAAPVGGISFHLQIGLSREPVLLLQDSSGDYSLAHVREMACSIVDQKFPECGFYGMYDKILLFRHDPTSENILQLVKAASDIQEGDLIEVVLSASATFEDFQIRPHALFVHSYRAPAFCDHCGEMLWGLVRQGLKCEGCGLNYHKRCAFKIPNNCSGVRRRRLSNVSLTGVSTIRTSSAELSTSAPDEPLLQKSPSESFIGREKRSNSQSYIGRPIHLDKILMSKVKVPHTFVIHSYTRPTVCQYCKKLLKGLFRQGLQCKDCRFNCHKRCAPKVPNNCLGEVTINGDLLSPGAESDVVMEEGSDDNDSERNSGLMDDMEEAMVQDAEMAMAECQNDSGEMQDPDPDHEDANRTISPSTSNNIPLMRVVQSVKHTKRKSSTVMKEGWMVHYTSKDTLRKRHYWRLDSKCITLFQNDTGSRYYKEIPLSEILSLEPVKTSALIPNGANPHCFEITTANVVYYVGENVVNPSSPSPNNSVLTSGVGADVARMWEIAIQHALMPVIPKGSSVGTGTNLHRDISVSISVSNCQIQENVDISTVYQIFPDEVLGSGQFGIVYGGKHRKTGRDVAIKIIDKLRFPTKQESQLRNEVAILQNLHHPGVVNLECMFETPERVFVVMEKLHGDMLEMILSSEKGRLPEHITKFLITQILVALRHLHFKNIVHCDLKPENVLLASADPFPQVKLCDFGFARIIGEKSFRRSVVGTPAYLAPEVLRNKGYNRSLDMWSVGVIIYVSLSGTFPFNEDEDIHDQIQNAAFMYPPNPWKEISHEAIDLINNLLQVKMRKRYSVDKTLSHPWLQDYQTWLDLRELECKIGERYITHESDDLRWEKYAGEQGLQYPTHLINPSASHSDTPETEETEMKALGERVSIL

[9] = target: T2, Serine/threonine-protein kinase D1 (Homo sapiens); settings: at 1 µM
[10] = target: T3, Serine/threonine-protein kinase D2 (Homo sapiens) (UniProt Q9BZL6); settings: at 0.1 µM
T3 sequence (whole entry): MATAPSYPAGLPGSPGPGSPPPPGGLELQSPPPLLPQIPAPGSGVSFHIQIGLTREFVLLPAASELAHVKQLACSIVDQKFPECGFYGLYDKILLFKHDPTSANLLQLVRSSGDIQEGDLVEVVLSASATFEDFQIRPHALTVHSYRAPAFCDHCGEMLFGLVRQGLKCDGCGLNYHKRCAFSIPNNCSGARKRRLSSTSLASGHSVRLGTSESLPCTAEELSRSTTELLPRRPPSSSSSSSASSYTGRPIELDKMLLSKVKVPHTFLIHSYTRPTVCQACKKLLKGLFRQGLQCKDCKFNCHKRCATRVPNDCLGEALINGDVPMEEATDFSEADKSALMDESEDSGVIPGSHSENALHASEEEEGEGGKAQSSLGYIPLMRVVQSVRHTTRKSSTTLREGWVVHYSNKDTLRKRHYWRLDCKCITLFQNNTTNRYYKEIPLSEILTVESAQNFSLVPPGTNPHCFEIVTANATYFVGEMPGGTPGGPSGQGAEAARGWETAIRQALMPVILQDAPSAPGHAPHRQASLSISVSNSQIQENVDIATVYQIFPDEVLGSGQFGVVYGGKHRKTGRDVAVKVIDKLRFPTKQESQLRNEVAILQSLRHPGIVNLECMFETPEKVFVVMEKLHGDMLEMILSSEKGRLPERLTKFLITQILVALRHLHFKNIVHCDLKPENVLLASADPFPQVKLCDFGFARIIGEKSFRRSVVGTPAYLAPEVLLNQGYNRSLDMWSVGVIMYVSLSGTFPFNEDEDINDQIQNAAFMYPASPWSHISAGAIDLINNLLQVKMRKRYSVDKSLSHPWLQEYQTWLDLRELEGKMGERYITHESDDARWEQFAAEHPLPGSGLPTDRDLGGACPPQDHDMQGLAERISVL

[11] = target: T3, Serine/threonine-protein kinase D2 (Homo sapiens); settings: at 1 µM
[12] = target: T4, Serine/threonine-protein kinase D3 (Homo sapiens) (UniProt O94806); settings: at 0.1 µM
T4 sequence (whole entry): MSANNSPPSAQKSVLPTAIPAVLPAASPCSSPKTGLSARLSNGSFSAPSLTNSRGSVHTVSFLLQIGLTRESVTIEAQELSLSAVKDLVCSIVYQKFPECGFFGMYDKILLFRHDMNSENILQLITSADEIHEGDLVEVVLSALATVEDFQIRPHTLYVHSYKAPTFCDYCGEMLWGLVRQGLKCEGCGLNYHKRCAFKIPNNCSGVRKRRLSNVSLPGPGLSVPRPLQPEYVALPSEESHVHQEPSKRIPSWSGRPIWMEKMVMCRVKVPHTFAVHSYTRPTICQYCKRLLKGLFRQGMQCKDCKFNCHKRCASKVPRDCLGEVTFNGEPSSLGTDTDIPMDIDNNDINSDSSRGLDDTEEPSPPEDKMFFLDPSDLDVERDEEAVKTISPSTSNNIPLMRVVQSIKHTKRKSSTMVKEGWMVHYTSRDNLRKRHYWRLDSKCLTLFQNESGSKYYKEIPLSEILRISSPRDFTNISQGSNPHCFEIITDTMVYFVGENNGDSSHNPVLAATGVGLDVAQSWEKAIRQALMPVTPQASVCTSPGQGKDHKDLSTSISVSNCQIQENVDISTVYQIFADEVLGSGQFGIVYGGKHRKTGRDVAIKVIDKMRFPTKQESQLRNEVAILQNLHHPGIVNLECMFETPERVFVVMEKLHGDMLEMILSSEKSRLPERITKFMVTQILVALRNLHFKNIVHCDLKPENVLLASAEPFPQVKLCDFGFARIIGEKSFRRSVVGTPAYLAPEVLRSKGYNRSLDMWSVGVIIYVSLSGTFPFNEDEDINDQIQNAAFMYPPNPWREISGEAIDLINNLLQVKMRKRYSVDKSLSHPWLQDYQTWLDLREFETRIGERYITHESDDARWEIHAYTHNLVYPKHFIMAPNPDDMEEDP

[13] = target: T4, Serine/threonine-protein kinase D3 (Homo sapiens); settings: at 1 µM
[14] = target: T5, cGMP-dependent protein kinase 1 (Homo sapiens) (UniProt Q13976); settings: at 0.1 µM
T5 sequence (whole entry): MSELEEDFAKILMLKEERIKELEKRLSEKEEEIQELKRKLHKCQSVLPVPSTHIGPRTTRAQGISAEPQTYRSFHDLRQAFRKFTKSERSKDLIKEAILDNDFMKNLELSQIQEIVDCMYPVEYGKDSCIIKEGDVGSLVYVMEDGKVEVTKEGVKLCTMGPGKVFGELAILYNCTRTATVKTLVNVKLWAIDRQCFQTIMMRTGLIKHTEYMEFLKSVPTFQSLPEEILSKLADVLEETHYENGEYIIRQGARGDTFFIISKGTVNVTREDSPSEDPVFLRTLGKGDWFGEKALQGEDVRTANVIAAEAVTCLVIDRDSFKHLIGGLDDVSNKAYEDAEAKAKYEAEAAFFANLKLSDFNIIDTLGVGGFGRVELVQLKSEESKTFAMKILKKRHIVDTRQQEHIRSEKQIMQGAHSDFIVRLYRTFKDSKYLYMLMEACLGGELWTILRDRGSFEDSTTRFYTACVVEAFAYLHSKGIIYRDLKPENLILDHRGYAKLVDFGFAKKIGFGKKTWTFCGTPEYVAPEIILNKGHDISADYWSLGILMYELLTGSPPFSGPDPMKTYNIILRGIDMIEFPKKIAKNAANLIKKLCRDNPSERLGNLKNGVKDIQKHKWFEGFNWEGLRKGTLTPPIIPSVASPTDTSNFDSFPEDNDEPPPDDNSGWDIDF

[15] = target: T5, cGMP-dependent protein kinase 1 (Homo sapiens); settings: at 1 µM
[16] = target: T6, cGMP-dependent protein kinase 2 (Homo sapiens) (UniProt Q13237); settings: at 0.1 µM
T6 sequence (whole entry): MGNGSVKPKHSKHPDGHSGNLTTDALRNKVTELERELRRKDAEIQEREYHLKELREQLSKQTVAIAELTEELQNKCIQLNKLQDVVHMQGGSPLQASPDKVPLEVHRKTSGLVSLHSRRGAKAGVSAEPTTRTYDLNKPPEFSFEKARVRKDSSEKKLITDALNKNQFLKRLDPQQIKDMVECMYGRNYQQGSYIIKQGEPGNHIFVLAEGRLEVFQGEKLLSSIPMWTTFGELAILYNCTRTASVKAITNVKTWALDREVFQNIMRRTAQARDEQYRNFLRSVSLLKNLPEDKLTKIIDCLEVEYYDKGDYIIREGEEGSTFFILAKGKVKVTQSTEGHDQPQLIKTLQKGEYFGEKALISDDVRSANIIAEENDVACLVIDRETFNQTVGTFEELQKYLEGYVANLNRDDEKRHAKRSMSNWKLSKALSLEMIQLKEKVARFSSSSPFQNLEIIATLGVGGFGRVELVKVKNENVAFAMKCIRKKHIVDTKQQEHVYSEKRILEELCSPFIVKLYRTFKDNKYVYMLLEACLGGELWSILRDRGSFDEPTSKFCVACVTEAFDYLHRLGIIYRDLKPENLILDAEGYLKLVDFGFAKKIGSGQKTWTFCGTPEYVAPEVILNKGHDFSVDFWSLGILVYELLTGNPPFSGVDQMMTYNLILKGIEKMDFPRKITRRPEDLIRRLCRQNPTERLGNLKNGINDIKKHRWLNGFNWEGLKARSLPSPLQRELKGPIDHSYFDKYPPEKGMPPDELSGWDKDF

[17] = target: T6, cGMP-dependent protein kinase 2 (Homo sapiens); settings: at 1 µM
[18] = target: T7, cAMP-dependent protein kinase catalytic subunit PRKX (Homo sapiens) (UniProt P51817); settings: at 0.1 µM
T7 sequence (whole entry): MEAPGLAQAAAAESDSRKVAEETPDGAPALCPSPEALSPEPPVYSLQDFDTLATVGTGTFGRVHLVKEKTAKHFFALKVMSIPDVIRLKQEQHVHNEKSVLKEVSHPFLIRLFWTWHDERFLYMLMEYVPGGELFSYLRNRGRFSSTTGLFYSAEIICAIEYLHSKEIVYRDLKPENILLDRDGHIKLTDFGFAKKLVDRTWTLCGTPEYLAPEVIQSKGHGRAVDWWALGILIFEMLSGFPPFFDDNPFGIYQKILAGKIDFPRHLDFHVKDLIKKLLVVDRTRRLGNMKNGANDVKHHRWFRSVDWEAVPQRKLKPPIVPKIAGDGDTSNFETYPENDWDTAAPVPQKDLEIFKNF

[19] = target: T7, cAMP-dependent protein kinase catalytic subunit PRKX (Homo sapiens); settings: at 1 µM
[20] = target: Rho-associated protein kinase 1 (Homo sapiens) (UniProt Q13464); settings: at 0.1 µM;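 further: values are mean percent inhibition of ROCK1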
Sequence of Rho-associated protein kinase 1 (Homo sapiens) (Q13464 2-1354 limits assumed): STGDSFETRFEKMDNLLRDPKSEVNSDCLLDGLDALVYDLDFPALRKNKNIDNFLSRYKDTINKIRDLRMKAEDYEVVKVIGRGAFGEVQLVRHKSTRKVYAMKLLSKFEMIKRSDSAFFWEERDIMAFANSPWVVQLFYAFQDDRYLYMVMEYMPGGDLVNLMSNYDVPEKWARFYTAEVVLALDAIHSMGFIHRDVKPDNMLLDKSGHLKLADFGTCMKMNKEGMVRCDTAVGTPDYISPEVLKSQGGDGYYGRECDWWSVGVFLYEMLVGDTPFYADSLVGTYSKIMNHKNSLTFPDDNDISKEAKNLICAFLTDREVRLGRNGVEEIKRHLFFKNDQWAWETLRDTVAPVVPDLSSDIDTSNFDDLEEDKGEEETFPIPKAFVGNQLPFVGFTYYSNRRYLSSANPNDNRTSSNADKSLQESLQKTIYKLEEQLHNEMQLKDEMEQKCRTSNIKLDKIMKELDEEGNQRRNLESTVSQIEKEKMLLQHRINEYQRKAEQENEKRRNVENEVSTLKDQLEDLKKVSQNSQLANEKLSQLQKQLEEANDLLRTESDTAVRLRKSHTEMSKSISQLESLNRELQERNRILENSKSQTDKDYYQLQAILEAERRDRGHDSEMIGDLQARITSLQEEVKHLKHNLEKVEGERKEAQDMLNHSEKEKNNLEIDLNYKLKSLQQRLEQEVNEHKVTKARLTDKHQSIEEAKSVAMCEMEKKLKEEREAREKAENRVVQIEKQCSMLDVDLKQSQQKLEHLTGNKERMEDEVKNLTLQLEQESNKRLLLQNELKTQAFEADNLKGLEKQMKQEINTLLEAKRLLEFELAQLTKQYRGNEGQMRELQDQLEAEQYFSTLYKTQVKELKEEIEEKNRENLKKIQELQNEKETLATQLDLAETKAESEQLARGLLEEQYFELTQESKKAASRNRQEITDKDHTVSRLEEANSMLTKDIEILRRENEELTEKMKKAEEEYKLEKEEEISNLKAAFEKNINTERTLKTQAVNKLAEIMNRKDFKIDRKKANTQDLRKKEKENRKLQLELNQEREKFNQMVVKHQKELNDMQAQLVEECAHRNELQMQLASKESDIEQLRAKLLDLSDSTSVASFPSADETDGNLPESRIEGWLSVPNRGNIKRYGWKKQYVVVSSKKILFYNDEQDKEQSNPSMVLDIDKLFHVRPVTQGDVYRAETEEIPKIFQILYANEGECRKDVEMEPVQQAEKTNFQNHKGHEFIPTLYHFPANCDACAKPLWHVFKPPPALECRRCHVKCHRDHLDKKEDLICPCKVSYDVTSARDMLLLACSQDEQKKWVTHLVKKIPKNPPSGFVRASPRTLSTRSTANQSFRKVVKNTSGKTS

COc1cc(N2CCN(C(C)C)CC2)ccc1Nc1nc(Nc2cccc3ncccc23)c2cc[nH]c2n1
inhibition [1]: 0.74% | inhibition [2]: -0.08% | inhibition [3]: 0.58% | inhibition [4]: -0.84% | inhibition [5]: -1.07% | inhibition [6]: -0.21% | inhibition [7]: 0.45% | inhibition [8]: -0.17% | inhibition [9]: 3.6% | inhibition [10]: 0.68% | inhibition [11]: 4.37% | inhibition [12]: -0.78% | inhibition [13]: 4.56% | inhibition [14]: -1.01% | inhibition [15]: 2.36% | inhibition [16]: 0.84% | inhibition [17]: 0.42% | inhibition [18]: 0.02% | inhibition [19]: -0.18% | inhibition [20]: 0.12%
